Screening results from PubChem BioAssay.
Rows were chosen to be rich in hits. Some 19% of all compounds tested hit in one or more screens of this group.
HT1080 IDH1KD tx = HT-1080 IDH1 knockdown cell toxicity (counter line); Potency, µM (series often up to 46.1 µM), hits mostly cytotoxic; HT-1080 IDH1 knockdown viability, ATP luminescence, 48 h; actives 2% (n = 360,000); AID 686971
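HT-1080-IDH1KD cells (IDH1 knocked down), 750/well in RPMI with 5% FBS, treated with compound 48 h at 37 degrees C. Viability by CellTiter-Glo luminescence, normalised to DMSO and no-cell wells; concentration-response curves classed.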
ELG1 repair inh = ELG1-dependent DNA repair inhibition. HEK293T ELG1-luciferase reporter, luminescence, 16 h; DNA damage induced by 5-fluorouridine. Potency, µM (doses to about 46.1 µM), actives largely listed as inhibitors. actives 2.3% (n = 330,000). AID 504467; also: nearly all actives have a fitted effect of over 55% in size
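Cells (2,000 per well) received 5-fluorouridine plus test compound or DMSO and were incubated 16 hr at 37 °C, 5% CO2. Luciferase activity was read by luminescence 30 min after ONE-Glo addition; signal suppression marked inhibition of damage-induced ELG1 function.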
DT40 TDP1 no CPT = qHTS for Inhibitors of human tyrosyl-DNA phosphodiesterase 1 (TDP1): qHTS in cells in absence of CPT; DT40 Tdp1-/- hTDP1 cells, no CPT, ATP luminescence, 48 h; Potency, µM (highest dose often 46.2 µM), hits mostly inhibitors; actives 15% (n = 420,000); AID 686978, 2013; also: nearly all actives have a fitted effect of over 55% in size
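Seeded 400 DT40-hTDP1 cells/well (vehicle DMSO, no 20 nM CPT); pinned compounds; ≥48 hr at 37 °C; CellTiter-Glo luminescence as viability measure.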
DT40 TDP1 CPT = growth inhibition of DT40 Tdp1-/-;hTDP1 cells with camptothecin (screen for TDP1 inhibitors); actives 12% (n = 420,000); AID 686979; chicken DT40 Tdp1-/-;hTDP1 cells + 20 nM CPT, ATP luminescence, 48 h; Potency, µM (series often up to 46.2 µM), most hits filed as inhibitors; also: nearly all actives have a fitted effect of over 55% in size
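Chicken DT40 Tdp1-/- cells complemented with human TDP1, 400 cells/well, exposed to compounds plus 20 nM camptothecin for at least 48 h at 37 C; viability read as ATP content by CellTiter-Glo luminescence.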
HT1080NT lethal = kills 2HG-producing HT-1080-NT fibrosarcoma cells; HT-1080-NT fibrosarcoma viability, CellTiter-Glo ATP luminescence, 48 h; Potency, µM (doses to about 46.1 µM), actives largely listed as cytotoxic; actives 1.6% (n = 360,000); AID 686970;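 also: NT is the 2HG producing partner of a matched IDH1 knockdown line; nearly all actives have a fitted effect of over 55% in size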
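Fibrosarcoma NT cells, 750 per well in 5% FBS RPMI, were exposed to compound for 48 hours. Viability: CellTiter-Glo luminescence.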
IL1B secr inh = blocks inflammasome-driven IL-1 beta release; THP-1 LPS/ATP IL-1B secretion, AlphaLISA, 16 h; active compounds read low; activity change, % at 57.5 µM; actives 4.7% (n = 360,000); in the data active = activity change below about -50%; inconclusive = mostly about -30% to -49%
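THP-1 cells pretreated 1 hr with compounds (up to 57.5 uM final), then stimulated with LPS (250 ng/mL final) plus ATP (1.25 mM final); secreted IL-1B measured by AlphaLISA after 16 hr, decreased signal indicating inhibition.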
A number is an active result; 0 = inactive; ? = inconclusive; - = not tested or not shown; [ ] = remark or other dose. Unless noted, calls follow the shape of the dose curve; as a rule, active = well fitted curve in the direction sought with a large enough effect; inconclusive = small, poorly fitted or top-dose-only effect, or another doubt; inactive = no such curve, though single readings can be large; an effect the other way counts as inactive or inconclusive.

SMILES	HT1080 IDH1KD tx	ELG1 repair inh	DT40 TDP1 no CPT	DT40 TDP1 CPT	HT1080NT lethal	IL1B secr inh
CCOC(=O)N1CCN(C(=O)CN(c2ccccc2OC)S(=O)(=O)c2ccc(OC)cc2)CC1	0	0	0	0	0	0
CSc1ccc(/C=C/C(=O)OCC(=O)N2CCN(c3ccccc3)CC2)cc1	0	-	0	0	0	0
COCCn1c(=O)c(-c2ccc(Cl)cc2)nc2cnc(Nc3ccccc3)nc21	-	-	0	0	-	-
CC1=NN(c2ccccc2)C(=O)/C1=C/c1cn(C)c2ccccc12	0	0	?	?	0	0
N#C/C(=C\N1CCCCC1)S(=O)(=O)c1ccc(Cl)cc1	0	0	0	0	0	0
Cc1ccc(-n2cc(CN3CCN(C(=O)c4ncn[nH]4)CC3)c(-c3ccc(F)cc3)n2)cc1	0	21µM	23µM	?	0	-59
CN(Cc1ccc(Cl)c(Cl)c1)C(=O)c1ccccc1SCC(=O)N1CCCC1	0	?	21µM	?	0	-72
CN1C(=O)/C(=C/c2ccccc2F)Sc2ccc(C(=O)N3CCCC3)cc21	?	?	?	?	?	-75.5
CCCCNS(=O)(=O)c1ccc(N2CCCCS2(=O)=O)cc1	-	-	23µM	?	-	-
Cc1ccc(S(=O)(=O)Nc2c(NC3CCCCC3)c3ccccc3oc2=O)c(C)c1	?	0	?	?	?	0
O=C(CSc1nnc(CCc2ccccc2)n1-c1ccc(Cl)cc1)c1ccccc1	0	0	23.1µM	?	0	-63.7
COc1ccc(C(=O)COc2cccc(NC(=O)c3ccco3)c2)cc1	0	?	18µM	?	0	0
Cc1sc2nc(CSCC(=O)Nc3ccccc3C#N)[nH]c(=O)c2c1C	0	?	16µM	?	0	0
O=c1c2[nH]cnc2n(-c2cccc(Br)c2)c(=O)n1Cc1ccccc1	0	0	0	?	0	0
CCOC(=O)Cc1csc(NC(=O)c2cnc3sc(C)cn3c2=O)n1	0	?	21µM	?	0	0
O=C(CC1CC2CCC1C2)Nc1nc(-c2ccccn2)cs1 (configuration not stated)	0	21µM	6.5µM	?	0	0
COc1ccc(Nc2ccc([N+](=O)[O-])cc2[N+](=O)[O-])cc1	0	0	0	0	0	0
O=C(COC(=O)c1ccc2ncsc2c1)NC(=O)C1CCCCC1	-	-	0	0	-	-
COc1ccc(NC(=S)NC(NC(=O)c2ccc(Cl)cc2Cl)C(Cl)(Cl)Cl)c([N+](=O)[O-])c1 (configuration not stated)	0[9.24 µM]	0	?	?	?	-95
O=C(Nc1ccc(Cl)cn1)c1cccc2c(Br)cccc12	?	?	14.6µM	?	?	0
CC1CCN(S(=O)(=O)c2cc([N+](=O)[O-])ccc2Cl)CC1	0	?	?	0	0	0
COc1ccc(C#Cc2c(C=O)n(C)c3ccccc23)cc1	0	0	?	?	0	0
CCOC(=O)C1CCCN(C/C=C/c2ccccc2)C1 (configuration not stated)	0	0	0	0	0	0
Cc1cc(C)cc(C(N)=Nc2cccc(C#N)c2)c1	0	0	?	0	0	0
O=C(c1ccccc1)c1ccc(OCCOCCN2CCN(Cc3ccccc3)CC2)cc1	?	?	20.6µM	23.1µM	18.4µM	?
COc1ccc(CCNC(=O)CSc2ccc3ccccc3c2)cc1OC	0	0	?	?	0	0
Cc1ccc(C)c(-n2cc(CN3CCCN(C=O)CC3)c(-c3ccccc3)n2)c1	0	0	0	0	0	0
C/C=C(\C)C(=O)N[C@@H](C)CN1C2=NC[C@H](C(C)C)N2C[C@H]1Cc1ccc(OC)cc1	0	0	0	0	0	0
Cc1ccc(C(=O)OCC(=O)c2c[nH]c3ccccc23)cc1	0	?	0	0	0	0
